Source: the supplement of paper PMC12350171
Structures can show the parent of a compound that is named as a salt.

System: P. vulgatus WT
Assay: growth AUC normalised to DMSO control (median) (fraction of control); higher = less growth inhibition, active = hit call of the paper
Details: 20 µM;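 active = normalised median growth AUC below 0.1 of DMSO control; inactive = AUC 0.1 or higher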
Procedure, shortened: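 Strains were passaged twice overnight without oxygen, then grown in mGAM in 96-well plates with each approved-drug library compound at 20 μM and 1% DMSO, starting at OD578 0.01. OD578 was read hourly for 24 h inside an anaerobic incubator. Curves were truncated at entry into stationary phase, and the trapezoidal-rule area under the curve was normalised to same-plate vehicle wells. The value is the median across three biological replicates.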
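Note: active when median AUC fell below 0.1.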

| Structure (SMILES) | growth AUC normalised to DMSO control |
| --- | --- |
| Cn1c(=O)c2c(ncn2CC(O)CO)n(C)c1=O (stereo not given) [Diprophylline] | 0.989 (inactive) |
| CC(C)(C)NC[C@@H](O)COc1cccc2c1CCCC2=O [(+) Levobunolol hydrochloride] | 0.975 (inactive) |
| C[C@]12CCC(=O)C=C1CC[C@@H]1[C@@H]2[C@@H](O)C[C@@]2(C)[C@H]1CC[C@]2(O)C(=O)CO [Hydrocortisone] | 0.994 (inactive) |
| C#Cc1cccc(Nc2ncnc3cc(OCCOC)c(OCCOC)cc23)c1 [Erlotinib] | 0.989 (inactive) |
| O=C1CCC(N2C(=O)c3ccccc3C2=O)C(=O)N1 (stereo not given) [Thalidomide] | 1.01 (inactive) |
| CCOC(=O)C1=C(COCCN)NC(C)=C(C(=O)OC)C1c1ccccc1Cl (stereo not given) [Amlodipine] | 1.02 (inactive) |
| COc1ccc(CN(CCN(C)C)c2ccccn2)cc1 [Pyrilamine maleate] | 0.979 (inactive) |
| CN1CCCC(CC2c3ccccc3Sc3ccccc32)C1 (stereo not given) [Metixene hydrochloride] | 0.704 (inactive) |
| CC(C)/N=c1\cc2n(-c3ccc(Cl)cc3)c3ccccc3nc-2cc1Nc1ccc(Cl)cc1 [Clofazimine] | 0.0974 (active) |
| NC(N)=Nc1nc(CSCC/C(N)=N/S(N)(=O)=O)cs1 [Famotidine] | 1.04 (inactive) |
| O=C1c2ccccc2C(=O)C1c1ccccc1 [Phenindione] | 0.989 (inactive) |
| CN1CCN2c3ccccc3Cc3ccccc3C2C1 (stereo not given) [Mianserine hydrochloride] | 1.03 (inactive) |
| CCN1C(=O)NC(c2ccccc2)C1=O (stereo not given) [Ethotoin] | 0.993 (inactive) |
| CC(=O)OCC(=O)[C@@]12OC3(CCCC3)O[C@@H]1C[C@H]1[C@@H]3CCC4=CC(=O)C=C[C@]4(C)[C@@]3(F)[C@@H](O)C[C@@]12C [Amcinonide] | 0.991 (inactive) |
| CCc1cccc(CC)c1NC(=O)CN(CC(=O)O)CC(=O)O [Etifenin] | 1.01 (inactive) |
| COc1ccc(C(Cl)=C(c2ccc(OC)cc2)c2ccc(OC)cc2)cc1 [Chlorotrianisene] | 0.928 (inactive) |
| CC(=O)c1ccc2c(c1)N(CCCN(C)C)c1ccccc1S2 [Acetopromazine maleate salt] | 0.963 (inactive) |
| CCN1CCCC(OC(=O)C(c2ccccc2)c2ccccc2)C1 (stereo not given) [Piperidolate hydrochloride] | 1.04 (inactive) |
| CCCCOc1ccc(CC(=O)NO)cc1 [Bufexamac] | 0.991 (inactive) |
| NC[C@@H]1O[C@H](O[C@H]2[C@@H](O)[C@H](O[C@@H]3[C@@H](O)[C@H](N)C[C@H](N)[C@H]3O[C@H]3O[C@H](CN)[C@@H](O)[C@H](O)[C@H]3N)O[C@@H]2CO)[C@H](N)[C@@H](O)[C@@H]1O [Neomycin sulfate] | 1.01 (inactive) |
| COc1cc(C(=O)OCCCN2CCCN(CCCOC(=O)c3cc(OC)c(OC)c(OC)c3)CC2)cc(OC)c1OC [Dilazep dihydrochloride] | 0.989 (inactive) |
| NC1CCN(c2c(F)cc3c(=O)c(C(=O)O)cn(C4CC4)c3c2Cl)C1 (stereo not given) [Clinafloxacin] | 0.0148 (active) |
| CC(=O)O[C@H]1C[C@@]2(C)[C@@H](C[C@@H](O)[C@H]3[C@@]4(C)CC[C@@H](O)[C@@H](C)[C@@H]4CC[C@@]32C)/C1=C(\CCC=C(C)C)C(=O)O [Fusidic acid sodium salt] | 0.0143 (active) |
| c1cnc(N2CCN(Cc3ccc4c(c3)OCO4)CC2)nc1 [Piribedil] | 1.09 (inactive) |
| O=C(CCCCC(=O)Nc1c(I)cc(I)c(C(=O)O)c1I)Nc1c(I)cc(I)c(C(=O)O)c1I [Iodipamide] | 1 (inactive) |
| COc1ccc2c(c1)C(=O)N(CCc1ccc(S(=O)(=O)NC(=O)NC3CCCCC3)cc1)C(=O)C2(C)C [Gliquidone] | 1.01 (inactive) |
| CC1(C)S[C@@H]2[C@H](NC(=O)[C@H](C(=O)O)c3ccsc3)C(=O)N2[C@H]1C(=O)O [Ticarcillin sodium] | 0.0131 (active) |
| CCOC(=O)/C=C(C)/C=C/C=C(C)/C=C/c1c(C)cc(OC)c(C)c1C [Etretinate] | 1.06 (inactive) |
| O=C(O)COCCN1CCN(C(c2ccccc2)c2ccc(Cl)cc2)CC1 (stereo not given) [Cetirizine dihydrochloride] | 1.01 (inactive) |
| CCN(CC)C(C)CN1c2ccccc2Sc2ccccc21 (stereo not given) [Ethopropazine hydrochloride] | 0.246 (inactive) |
